system: FLX1 + dox-induced PRKAR1A G325D; experiment: difference in log2 fold change of viability vs plate median (dox-induced PRKAR1A G325D minus uninduced); higher = compound less effective when PKA is inhibited; settings: concentration: not stated (2 or 5 uM); 5 days
Procedure: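 For each plate a log2 fold change vs the plate median was derived, and the values without dox were subtracted from those with dox, averaged over three biological replicates.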

CCN1CCN(C(=O)Cc2ccc(Nc3ncc(F)c(Nc4ccc(C(=O)Nc5ccccc5Cl)cc4)n3)cc2)CC1 [Aurora A Inhibitor I] and Cn1cc(C2=C(c3cn(C4CCN(Cc5ccccn5)CC4)c4ccccc34)C(=O)NC2=O)c2ccccc21 are within 0.2 log units of each other in “difference in log2 fold change of viability” value (“difference in log2 fold change” for short): -0.138 for the first, -0.214 for the second.

Cc1ccccc1-n1c(Cn2ncc3c(N)ncnc32)nc2cccc(C)c2c1=O and O=c1[nH]c2ccc(Cl)cc2c(N[C@@H]2CN3CCC2CC3)c1-c1nc2ccccc2[nH]1 are within 0.2 log units of each other in “difference in log2 fold change” value: -0.0566 for the first, -0.0624 for the second.

Compared with CC(C)(C)c1cc(C=C(C#N)C#N)cc(Br)c1O, CC(C)(C)c1cc(C=C(C#N)C#N)cc(C(C)(C)C)c1O [Tyrphostin 9] is lower in “difference in log2 fold change” value: 0.78 for the first, 0.375 for the second.

Reference: the supplement of paper PMC9925115
